The source of these data is PubChem BioAssay (NCATS).

Results filed as inconclusive are left out. Where a call stands in place of a potency, no number is given. A number with no mark means an inactive call. Calls of active or inactive are those of the source. Calls come from the whole dose curve; as a rule, active = well fitted inhibition curve with a large enough effect; inconclusive = small, poorly fitted or top-dose-only effect; inactive = flat fitted curve, though single readings scatter.

Calcium and integrin-binding protein 1 (Homo sapiens), sequence (Q99828 whole entry, looked up): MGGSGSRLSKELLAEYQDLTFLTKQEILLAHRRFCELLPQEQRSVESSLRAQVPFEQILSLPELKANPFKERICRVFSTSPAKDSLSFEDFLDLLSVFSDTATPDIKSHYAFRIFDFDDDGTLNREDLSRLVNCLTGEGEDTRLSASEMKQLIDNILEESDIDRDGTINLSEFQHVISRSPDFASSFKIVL

The assay has as its target Calcium and integrin-binding protein 1 (Homo sapiens) (UniProt Q99828). The assay can be described thus: Primary qHTS for Identification of Calcium Integrin Binding Protein 1 (CIB1) Competitor (AID 1508620).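 Note: GST tagged CIB1 binding a fluorescein labelled alphaIIb integrin peptide tracer; top concentration of the series differs between compounds.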 The note with it: CIB1-GST / FITC-alphaIIb peptide fluorescence polarization; series mostly up to 114 µM. In a few lines:
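CIB1-GST (1 uM final) and compound incubated 15 min at room temperature before adding FITC-alphaIIb peptide tracer (100 nM final). Competition for binding read by fluorescence polarization (ex 480, em 540) after another 15 min at room temperature.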
(In qHTS, concentration-response curves come from the screen itself.)
In the case of `CC[C@@](C)(Nc1ccnc(-c2c[nH]c3ncccc23)n1)C(=O)NCC(F)(F)F`, the Potency entry was “inactive”. Turning to `C[C@@H]1CC[C@]2(C(=O)O[C@@H]3O[C@H](CO)[C@@H](O)[C@H](O)[C@H]3O)CC[C@]3(C)C(=CCC4[C@@]5(C)C[C@@H](O)[C@H](O)[C@@](C)(C(=O)O[C@H]6[C@H](O)C[C@@]7(C)C(CC[C@]8(C)C7CC=C7[C@H]9[C@](C(=O)O[C@@H]%10O[C@H](CO)[C@@H](O)[C@H](O)[C@H]%10O)(CC[C@@H](C)[C@@]9(C)O)CC[C@]78C)[C@@]6(CO)C(=O)O)C5CC[C@]43C)[C@@H]2[C@]1(C)O` (stereo partly drawn), the activity change, negative = inhibition is 3.8% [at 12.4 µM]. For the compound `OC[C@H]1O[C@@H](Oc2ccccc2)[C@H](O)[C@@H](O)[C@@H]1O`, the Potency result was “inactive”. `C[C@@H]1O[C@@H](O[C@H]2[C@H](O)[C@@H](O)[C@H](O[C@H]3[C@H](O[C@H]4CC[C@@]5(C)C(=CC[C@@H]6C5CC[C@]5(C)[C@@H]7[C@H](C[C@@H]65)O[C@]5(CC[C@@](C)(CO[C@@H]6O[C@H](CO)[C@@H](O)[C@H](O)[C@H]6O)O5)[C@H]7C)C4)O[C@H](CO)[C@@H](O)[C@@H]3O)O[C@@H]2CO)[C@H](O)[C@H](O)[C@H]1O` (stereo partly drawn): the Potency result is “inactive”.

`CC(C)/C=C1\NC(=O)C(C(C)C)n2c1nc1c(c2=O)C=CC=CO1` (stereo not drawn): the Potency result is “inactive”. On the same count and under the same terms, with `C[C@H]1C(=O)N2c3ccccc3[C@@]3(O)C[C@@H]4C(=O)N[C@](C)(c5nc6ccccc6c(=O)n54)N1[C@@H]23` the entry was “inactive”; with `O=C(O)[C@@H]1C[C@H]2C[C@@H](CCc3nn[nH]n3)CC[C@H]2CN1`, “inactive”; with `CC(C)(C)NS(=O)(=O)c1cncc(-c2cc(F)c3nc(N)nn3c2)c1`, “inactive”. Same read-out and setting: with `CC(O)/C=C/C1(O)C(C)C(O[C@@H]2O[C@H](CO)[C@@H](O)[C@H](O)[C@H]2O)C(O)CC1(C)C` (stereo partly drawn) the entry was “inactive”; with `CN1c2ccccc2C(=O)N2CCC3c4ccccc4NC3C21` (stereo not drawn), “inactive”; with `CC1=CC(=O)CC(C)(C)C1/C=C/C(C)O[C@@H]1O[C@H](CO)[C@@H](O)[C@H](O)[C@H]1O[C@@H]1OC[C@](O)(CO)[C@H]1O` (stereo partly drawn), “inactive”. `CC(C)c1nnc(-c2ccc(-c3ccccc3)nc2)n1-c1cccc2nonc12`: the Potency entry was “inactive”. As for `C[C@@H]1O[C@@H](O[C@H]2[C@H](OC(=O)[C@]34CCC(C)(C)C[C@H]3C3=CCC5[C@@]6(C)CC[C@H](O[C@@H]7O[C@H](C(=O)O)[C@@H](O)[C@H](O)[C@H]7O[C@@H]7O[C@H](CO)[C@H](O)[C@H](O)[C@H]7O)[C@@](C)(C=O)C6CC[C@@]5(C)[C@]3(C)C[C@H]4O)O[C@H](C)[C@H](O[C@@H]3O[C@H](C)[C@H](O)[C@H](O)[C@H]3O)[C@@H]2O)[C@H](O)[C@H](O)[C@H]1O[C@@H]1OC[C@@H](O)[C@H](O[C@@H]2O[C@H](CO)[C@@H](O)[C@H](O)[C@H]2O)[C@H]1O` (stereo partly drawn), the activity change, negative = inhibition was -0.579% [at 12.4 µM]. In the case of `C=CC(=O)Nc1cc(Nc2nccc(-c3c[nH]c4ccccc34)n2)c(OC)cc1N(C)CCN(C)C`, the Potency result is “inactive”.

As to `CC1(C(=O)O)CCCC2(C)C3=CCC4CC3(CCC12)CC4CO` (stereo not drawn), the Potency result was “inactive”.

With `CC1=CC(=O)C(=C(C)C)CC2C1CCC2(C)O` (stereo not drawn), the Potency result was “inactive”.

In the case of `O=C1Nc2ccccc2C(O)(c2ccccc2)C1O` (stereo not drawn), the Potency entry is “inactive”. In the case of `CCCC(=O)NCCc1csc(-c2ccc(Cl)cc2)n1`, the Potency entry is “inactive”. `O=C(O)c1cc(I)ccc1NC(=O)[C@H](Cc1ccccc1)NCc1ccccc1`: the Potency result was “inactive”. The same measure, in the same setting: with `C=C1C(OC(C)=O)CCC2(C)CC3(OC)OC(=O)C(C)=C3CC12` (stereo not drawn) the entry was “inactive”.

On to `C/C(=C\CCC(C)CCO)C(=O)OC1(C)CCC2C(C(=O)O)=COC(OC3OC(CO)C(O)C(O)C3O)C21` (stereo not drawn), for which the Potency result is “inactive”. As to `C=C(CO[C@@H]1O[C@H](CO[C@@H]2OC[C@](O)(CO)[C@H]2O)[C@@H](O)[C@H](O)[C@H]1O)C1Cc2cc(C(C)=O)ccc2O1` (stereo partly drawn), the Potency result is “inactive”. Same read-out and setting: with `O=C(Nc1ccc(S(=O)(=O)C(F)(F)F)cc1)C1=CCN(c2ncccc2C(F)(F)F)CC1` the entry was “inactive”. The same measure, in the same setting: with `C=C(CO)C12OC1C1(C)C(=CC2=O)C(O)C(O)CC1C` (stereo not drawn) the entry was “inactive”. The same measure, in the same setting: with `CC(C)(C(=O)NCC(F)(F)C(F)(F)F)C(=O)NC1C(=O)Nc2ccccc2-c2ccccc21` (stereo not drawn) the entry was “inactive”; with `Cn1c(=O)cc(N2CCCC(N)C2)n(Cc2cc(F)ccc2C#N)c1=O` (stereo not drawn), “inactive”.

Turning to `COC1C(=O)CCC2(CO2)C1(O)C1(C)OC1CC=C(C)C` (stereo not drawn), the Potency entry was “inactive”. On the same count and under the same terms, with `C[C@@H]1C[C@@H]([C@@H](O)C(C)(C)O)O[C@H]2C[C@@]3(C)C(=C12)C[C@H](O)[C@H]1[C@@]2(C)CCC(=O)C(C)(C)C2CC[C@@]13C` (stereo partly drawn) the entry was “inactive”.
